# In the library only some 19% were active in any assay of this set; here they are far more common.
# DT40 TDP1 no CPT = qHTS for Inhibitors of human tyrosyl-DNA phosphodiesterase 1 (TDP1): qHTS in cells in absence of CPT | DT40 Tdp1-/- hTDP1 cells, no CPT, ATP luminescence, 48 h | Potency, µM (titrated, usually from 46.2 µM), for the others: top-dose activity change, negative = growth inhibition, usual class: inhibitors | hit rate 15% among 420,000; also: potency is read from the fitted curve at half-maximal effect; nearly all actives have a fitted effect of over 55% in size
#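 Growth of hTDP1-complemented DT40 Tdp1-knockout cells is measured by ATP luminescence after at least 48 hr compound exposure at 37 °C, with DMSO substituting for the 20 nM CPT used in the parallel screen.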
# TDP1 cell CPT = growth inhibition of DT40 Tdp1-/-;hTDP1 cells with camptothecin (screen for TDP1 inhibitors); hit rate 12% among 420,000; AID 686979; Potency, µM (series often up to 46.2 µM), for inactives: top-dose activity change, negative = growth inhibition, most hits filed as inhibitors; chicken DT40 Tdp1-/-;hTDP1 cells + 20 nM CPT, ATP luminescence, 48 h; also: potency is read from the fitted curve at half-maximal effect; nearly all actives have a fitted effect of over 55% in size
#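 Cell growth measured by CellTiter-Glo luminescence after a minimum 48 h, 37 C compound exposure with 20 nM CPT in Tdp1-knockout DT40 cells stably expressing hTDP1, seeded 400/well; qHTS titration format.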
# TDP1 block = blocks human tyrosyl-DNA phosphodiesterase 1; Q9NUW8; recombinant TDP1, AlphaScreen DNA substrate cleavage; Potency, µM (titrated, usually from 130 µM), for the others: top-dose activity change, negative = inhibition, usual class: inhibitors; hit rate 0.28% among 350,000; also: potency is read from the fitted curve at half-maximal effect; nearly all actives have a fitted effect of over 40% in size
# Target sequence (Q9NUW8 whole entry, looked up): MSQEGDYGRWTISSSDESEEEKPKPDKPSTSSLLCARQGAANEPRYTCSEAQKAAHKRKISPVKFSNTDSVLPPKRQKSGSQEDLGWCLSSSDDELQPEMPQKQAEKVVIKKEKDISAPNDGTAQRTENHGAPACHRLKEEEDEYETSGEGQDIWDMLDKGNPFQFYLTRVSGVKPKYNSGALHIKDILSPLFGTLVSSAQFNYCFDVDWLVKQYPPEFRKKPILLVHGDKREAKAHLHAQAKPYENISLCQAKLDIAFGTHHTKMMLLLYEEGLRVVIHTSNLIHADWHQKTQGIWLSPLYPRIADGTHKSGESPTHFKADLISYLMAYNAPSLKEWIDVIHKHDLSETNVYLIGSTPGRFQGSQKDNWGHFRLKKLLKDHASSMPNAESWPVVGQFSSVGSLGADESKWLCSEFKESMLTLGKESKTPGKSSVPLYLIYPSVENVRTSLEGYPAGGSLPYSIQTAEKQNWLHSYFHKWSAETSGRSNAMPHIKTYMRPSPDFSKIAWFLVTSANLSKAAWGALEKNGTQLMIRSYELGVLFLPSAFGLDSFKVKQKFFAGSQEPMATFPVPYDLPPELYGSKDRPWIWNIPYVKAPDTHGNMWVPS
#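 Enzyme-compound mixtures sat 15 min at room temperature, followed by a 5 min reaction with 15 nM final substrate and 10 min with AlphaScreen beads. Recombinant human Tdp1 was used at 1 nM final.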
# Giardia kill = kills Giardia lamblia; Giardia lamblia trophozoite viability; hit rate 0.15% among 340,000; activity change, % at 7.66 µM, hits read low; AID 540267; in the data active = activity change below about -80%; inconclusive = between about -30% and that limit;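 also: parasites exposed to compound for two days anaerobically before the ATP read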
#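 Giardia lamblia trophozoites (100 cells/well) were incubated with compounds for 48 h at 37 deg C under anaerobic conditions. Viability was read as ATP content by one-step luminescence after 15-30 min at room temperature.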
# IL-1B inflam inh = blocks inflammasome-driven IL-1 beta release; THP-1 LPS/ATP IL-1B secretion, AlphaLISA, 16 h; hits give low values; activity change, % at 57.5 µM; hit rate 4.7% among 360,000; AID 743279; in the data active = activity change below about -50%; inconclusive = mostly about -30% to -49%
#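 Secreted IL-1B measured by AlphaLISA bead assay after 16 h compound exposure of THP-1 cells; compounds (final up to 57.5 uM) added 1 h before LPS (250 ng/mL) and ATP (1.25 mM) stimulation; lower signal means less secretion.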
# ELG1 DNA repair = inhibitors of ELG1-dependent DNA repair in HEK293T cells | HEK293T ELG1-luciferase reporter, luminescence, 16 h; DNA damage induced by 5-fluorouridine | AID 504467 | hit rate 2.3% among 330,000 | Potency, µM (series often up to 46.1 µM), without a hit: at the highest dose activity change, negative = inhibition, actives largely listed as inhibitors; also: potency is read from the fitted curve at half-maximal effect; nearly all actives have a fitted effect of over 55% in size
#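 Luminescence from the luciferase reporter, measured 30 min after ONE-Glo reagent at room temperature, was the read-out. Beforehand, 2,000 cells per well were exposed for 16 hr at 37 °C to 5-fluorouridine together with compound or vehicle.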
# The depositor's hits bear a star; ? = inconclusive; . = no result shown; [ ] = dose if it differs, or a comment. Unless noted, calls follow the shape of the dose curve; as a rule, active = well fitted curve in the direction sought with a large enough effect; inconclusive = small, poorly fitted or top-dose-only effect, or another doubt; inactive = no such curve, though single readings can be large; an effect the other way counts as inactive or inconclusive. % is scaled to controls: 0 for no effect and ±100 for the full control effect.
SMILES,DT40 TDP1 no CPT,TDP1 cell CPT,TDP1 block,Giardia kill,IL-1B inflam inh,ELG1 DNA repair
CCOC(=O)N1CCC(Nc2c(Nc3cccc(CC)c3)c(=O)c2=O)CC1,18.4µM*,?,0.9%,-10.6,35.7,?
Cn1c(=O)c(-c2cccc(Cl)c2)nc2cncnc21,-27.2%,8.7%,.,.,.,.
COc1ccc([C@@H]2[C@@H]3C(=O)N(C(C)(C)C)C(=O)[C@@H]3[C@]3(Cc4ccccc4)C(=O)N(c4ccc(OC)cc4)C(=O)N23)cc1,-12.8%,-2.6%,1.2%,-1.7,2.4,26.6%
O=C(CN1C(=O)COc2ccc(S(=O)(=O)NC3CCCC3)cc21)NCc1ccc(Cl)cc1,?,-18.1%,6.2%,.,.,.
CC(=O)Nc1ccc(Sc2ccc([N+](=O)[O-])o2)cc1,2.59µM*,2.59µM*,.,4.1,-97.3*,.
Cc1cccn2c(=O)c(C(=O)NCCc3ccccc3)c(O)nc12,?,16.4µM*,2.9%,.,.,.
Cn1nc(CC(=O)NCc2cccc3ccccc23)c2ccccc2c1=O,9.2µM*,7.31µM*,6.0%,10.8,26.9,?
O=C(NCCc1cccs1)C1CC(c2cccc(F)c2)=NO1 (stereo not given),-10.0%,2.0%,-3.5%,-1.3,16.8,?
N#Cc1cccc(NC(=O)c2cc3c(s2)-c2ccc(Cl)cc2SC3)c1,23.1µM*,25.9µM*,-5.1%,.,.,.
COC(=O)Nc1ccc(S(=O)(=O)NNC(=O)c2c(O)c3ccccc3n(C)c2=O)cc1,-10.5%,?,6.0%,1.0,61.7,9.8%
Nc1ncnc2c1[nH]c(=S)n2C1OC(CO)C(O)C1O (stereo not given),2.0%,1.8%,1.2%,31.1,.,.
O=C(NCc1cccc(Cl)c1)c1cc2c(s1)-c1ccccc1SC2,-26.4%,-17.8%,-7.6%,.,.,.
CCOC(=O)CC1C(=O)NCCN1C(=O)Nc1ccccc1 (stereo not given),-3.2%,3.5%,8.2%,-5.6,18.8,?
CC(C)=NOC[C@@H](O)[C@@H]1O[C@@H]2OC(C)(C)O[C@@H]2[C@H]1O,.,.,3.7%[21 µM],.,.,.
Cc1ccc(NC(=O)CSc2ccc3c(c2)OCCO3)c(O)c1,?,18.4µM*,3.0%,-3.7,0.4,4.1%
CSc1ccc2cc(CNCc3ccccc3F)c(N3CCCC(CO)C3)nc2c1 (stereo not given),-11.7%,-5.5%[9.04 µM],.,.,.,.
CC(C(=O)Nc1cc(C(F)(F)F)ccc1Cl)n1nnc2sc3c(c2c1=O)CCCC3 (stereo not given),16.4µM*,23.1µM*,2.3%,.,.,.
CSc1cccc(CN2CCC(CO)(Cc3cccc(C(F)(F)F)c3)CC2)c1,16.4µM*,?,3.6%,-29.6,-96.1*,-18.9%
CS(=O)(=O)Nc1cccc(-c2nc(Nc3ccc(F)cc3)c3ccccc3n2)c1,4.11µM*,5.8µM*,-12.8%[56.1 µM],.,.,.
Cc1ccc(CNC(=O)c2c(O)nc3ccccn3c2=O)cc1,29.1µM*,?,1.0%,.,.,.
Cn1nc(C(=O)Nc2cccc(C(F)(F)F)c2)c2ccccc2c1=O,?,2.6%,0.0%,12.9,6.5,?
O=C(C[C@@H]1C/C=C\C[C@H](NC(=O)OCC2c3ccccc3-c3ccccc32)C(=O)O[C@H](c2ccccc2)CNC1=O)NCCO,2.06µM*,2.59µM*,3.1%,15.6,26.6,1.1%
Cc1ccc(NC(=O)c2c(C)oc3ncn(C)c(=O)c23)cc1F,18.4µM*,?,0.9%,.,.,.
O=Nc1[nH]c(=O)c(/C=C(\O)c2ccccc2)nc1NO,16.4µM*,?,.,2.6,-22.1,18.2%
N=c1n(CCN2CCOCC2)c2ccccc2n1CC(=O)c1cccc([N+](=O)[O-])c1,23.1µM*,16.4µM*,.,-8.5,-1.8,?
SMILES,DT40 TDP1 no CPT,TDP1 cell CPT,TDP1 block,Giardia kill,IL-1B inflam inh,ELG1 DNA repair
COC(=O)c1cnc(N2CCN(c3ccccc3F)CC2)c2ccccc12,16.4µM*,?,0.0%,.,.,.
CCCc1cc(-c2nc(N)ncc2-c2ccc3c(c2)OCCCO3)c(O)cc1OC,25.9µM*,?,10.3%,-8.1,?,?
COc1cc(C(=S)N2CCCC2)ccc1OCc1ccc(C)cc1,?,?,6.7%,6.4,14.2,25.1%
Cc1ccc(CN2CCCn3nc(C(=O)NCCc4ccccc4Cl)cc3C2=O)cc1,16.4µM*,20.6µM*,1.2%,.,.,.
Cc1ccc(S(=O)(=O)CCC(=O)c2ccc(O)cc2O)cc1,1.16µM*,1.84µM*,1.0%,-17.6,-8.4,0.8%
O=C(Nc1cccc(C(F)(F)F)c1)C1CCCN(S(=O)(=O)c2cnc[nH]2)C1 (stereo not given),-29.7%,-24.4%,7.9%,-5.9,15.4,-13.5%
COCC(C)n1c(C)cc(C(=O)CSc2nc3ccccc3c(=O)[nH]2)c1C (stereo not given),20.6µM*,?,9.1%,8.0,21.2,16.4µM*
COc1ccc(C2C3(C#N)C(N)=NC(OC)(OC)C23C#N)cc1 (stereo not given),?,-14.2%,3.7%,-17.3,-91.6*,?
CCc1ccc(NC(=O)CCn2nc(C)c(S(=O)(=O)N3CCCCC3)c2C)cc1,18.4µM*,23.1µM*,2.6%,11.0,-14.7,-5.8%
Cc1cc(C)cc(OCCSc2nc3ccc(NC(=O)c4cccs4)cc3s2)c1,20.6µM*,?,-2.6%,.,.,.
Nc1nc(-c2ccccc2)c(CCCOc2ccc(NC(=O)CBr)cc2)c(=O)[nH]1,?,?,.,6.7,?,.
CCCN=Cc1ccc(O)cc1,2.0%,4.2%,-5.5%,10.1,8.1,-14.4%
CCOc1cc(C(=O)Nc2ccc(NC(C)=O)cc2)ccc1OCC(=O)N1CCCCC1,?,-5.8%,0.0%,5.0,-0.4,-13.8%
COc1ccc(CN(C(=O)Cc2coc3ccc(C)cc23)C2CCS(=O)(=O)C2)cc1 (stereo not given),?,-6.1%,6.1%,.,.,.
COC(=O)[C@@H]1CCCN1Cc1ccc2c(c1)CN(Cc1ccc3c(c1)CCO3)CCO2,-16.4%,-3.6%,.,.,.,.
C=CCOc1ccc(C(c2c(C(=O)O)[nH]c3ccccc23)c2c(C(=O)O)[nH]c3ccccc23)cc1,-8.1%,12.3%,.,5.4,38.7,3.9%
